Values joined by “and” are separate entries in the source; they are usually repeats but may differ in a detail not shown here. Identical values can stand only once. More than one record can exist for a structure, and the calls need not agree. Active and inactive are the calls of the source. Unless noted, calls come from the whole dose curve; as a rule, active = well fitted curve in the direction sought with a large enough effect in the repeat runs; inconclusive = weak or mixed curves; inactive = no such curve, though single readings can be large; an effect the other way counts as inactive or inconclusive.

Assay [1] can be described thus: qHTS assay to identify small molecule antagonists of the thyroid receptor (TR) signaling pathway - cell viability counter screen (AID 743064). Note: nearly all actives have a fitted effect of over 50% in size. Note: potency is the fitted concentration of half-maximal effect. The method, boiled down: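 Fluorescence from CellTiter-Fluor, added after 23.5 h exposure at 37 °C, reported viability of GH3.TRE-Luc cells co-treated with compound and 1 nM T3. Measured in the same wells as the luciferase TR readout.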

Assay [2] is described as follows: qHTS assay to identify small molecule antagonists of the thyroid receptor (TR) signaling pathway (AID 743065). Note: nearly all actives have a fitted effect of over 55% in size. Note: potency is the fitted concentration of half-maximal effect. The method, boiled down:
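GH3.TRE-Luc rat pituitary cells (two TREs driving luciferase) were dosed with compound, then stimulated with 1 nM T3 (final) for 23.5 h at 37 C. ONE-Glo luminescence was the read-out, with CellTiter-Fluor fluorescence as the cytotoxicity counter-screen.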
A general note: qHTS replaces the single test concentration by a dilution series.

Assay [3] relates to thyroid hormone receptor (rat, GH3 cells). Kind of assay: qHTS assay to identify small molecule agonists of the thyroid receptor (TR) signaling pathway (AID 743066; calls by dose curve).
Assay [4] in a line: qHTS assay to identify small molecule antagonists of the estrogen receptor alpha (ER-alpha) signaling pathway - cell viability counter screen (AID 743074; calls by dose curve;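 note: HEK293 cells carrying ER-alpha-UAS-bla reporter stimulated with 17beta-estradiol; nearly all actives have a fitted effect of over 45% in size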; note: potency is the fitted concentration of half-maximal effect).
Assay [5] deals with Estrogen receptor (Homo sapiens) (UniProt P03372). Kind of assay: qHTS assay to identify small molecule agonists of the estrogen receptor alpha (ER-alpha) signaling pathway (AID 743075; calls by dose curve;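 note: HEK293 GripTite cells with ER-alpha and UAS-driven beta-lactamase reporter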; note: potency is the fitted concentration of half-maximal effect).
Assay [6] shares this target. As to the kind of experiment: qHTS assay to identify small molecule agonists of the estrogen receptor alpha (ER-alpha) signaling pathway using the BG1 cell line (AID 743079). Note: nearly all actives have a fitted effect of over 20% in size. Note: potency is the fitted concentration of half-maximal effect.
A short description of assay [7]: qHTS assay to identify small molecule antagonists of the estrogen receptor alpha (ER-alpha) signaling pathway using the BG1 cell line (AID 743080; calls by dose curve;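 note: BG1 cells stimulated with 17beta-estradiol alongside compound; nearly all actives have a fitted effect of over 25% in size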; note: potency is the fitted concentration of half-maximal effect). The method, boiled down: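 BG1Luc4E2, endogenous ER-alpha, 4xERE-luc; 5 d charcoal-stripped FBS, phenol red free; 24 h plating; cpd + 17beta-estradiol 21.5 h, 37 C/5% CO2; CellTiter-Fluor viability 30 min, then ONE-Glo luciferase 30 min RT.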

The nature of assay [8]: qHTS assay to identify small molecule antagonists of the estrogen receptor alpha (ER-alpha) signaling pathway using the BG1 cell line - cell viability counter screen (AID 743081).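 Note: compound given together with 17beta-estradiol as the ER stimulus; nearly all actives have a fitted effect of over 45% in size.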 Note: potency is the fitted concentration of half-maximal effect.
The next assay has as its target Aromatase (Homo sapiens) (UniProt P11511). As to the kind of experiment: qHTS assay to identify aromatase inhibitors (AID 743083). Note: nearly all actives have a fitted effect of over 55% in size. Note: potency is the fitted concentration of half-maximal effect.
Assay [9] has as its target Estrogen receptor (Homo sapiens) (UniProt P03372). As to the kind of experiment: qHTS assay to identify small molecule antagonists of the estrogen receptor alpha (ER-alpha) signaling pathway (AID 743069; active = well fitted curve in the direction sought with a large enough effect in the signal ratio in the repeat runs, not every such curve was filed as active; inconclusive = weak or mixed curves, or effect the other way; inactive = no such curve, though single readings can be large or run the other way; the % refers to the signal ratio; note: potency is the fitted concentration of half-maximal effect). The method, boiled down:
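Beta-lactamase FRET fluorescence is read after 2 hr at room temperature with LiveBLAzer B/G substrate. Before that, ER-alpha-bla HEK293 cells sit 4 hr after plating, then receive compound plus 17beta-estradiol and incubate 18 hr at 37C.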

Chain of Estrogen receptor (Homo sapiens) (P03372 whole entry, looked up): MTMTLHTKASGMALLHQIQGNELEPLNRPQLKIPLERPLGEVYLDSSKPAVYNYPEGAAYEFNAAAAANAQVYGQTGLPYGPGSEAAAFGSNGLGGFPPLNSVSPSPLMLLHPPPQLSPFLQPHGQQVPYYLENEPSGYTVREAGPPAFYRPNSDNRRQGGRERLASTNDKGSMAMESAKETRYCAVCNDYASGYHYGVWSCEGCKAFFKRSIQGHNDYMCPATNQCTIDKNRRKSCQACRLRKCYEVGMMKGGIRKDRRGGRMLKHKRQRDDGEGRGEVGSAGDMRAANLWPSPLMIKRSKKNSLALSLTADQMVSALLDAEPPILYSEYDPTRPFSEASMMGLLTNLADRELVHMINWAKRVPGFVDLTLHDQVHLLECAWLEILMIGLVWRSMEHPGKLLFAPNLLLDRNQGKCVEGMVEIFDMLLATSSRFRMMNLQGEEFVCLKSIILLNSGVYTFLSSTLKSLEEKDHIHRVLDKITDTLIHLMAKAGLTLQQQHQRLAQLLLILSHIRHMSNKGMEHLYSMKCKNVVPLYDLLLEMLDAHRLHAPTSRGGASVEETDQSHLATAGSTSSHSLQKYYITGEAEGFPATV
Chain of Aromatase (Homo sapiens) (P11511 whole entry, looked up): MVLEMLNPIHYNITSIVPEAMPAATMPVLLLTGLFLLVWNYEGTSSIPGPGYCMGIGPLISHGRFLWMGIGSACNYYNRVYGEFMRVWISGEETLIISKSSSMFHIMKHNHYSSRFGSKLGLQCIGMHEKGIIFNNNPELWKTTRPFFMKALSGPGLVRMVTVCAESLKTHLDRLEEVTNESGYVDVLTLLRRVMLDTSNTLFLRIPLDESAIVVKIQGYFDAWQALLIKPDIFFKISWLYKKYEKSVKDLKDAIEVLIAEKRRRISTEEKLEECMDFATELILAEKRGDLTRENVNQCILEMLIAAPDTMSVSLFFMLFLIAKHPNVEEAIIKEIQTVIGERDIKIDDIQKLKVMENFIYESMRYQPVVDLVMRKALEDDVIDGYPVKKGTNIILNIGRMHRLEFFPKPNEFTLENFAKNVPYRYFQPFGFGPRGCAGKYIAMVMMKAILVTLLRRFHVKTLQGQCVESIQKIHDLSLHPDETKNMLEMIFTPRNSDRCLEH

For `C=CS(=O)(=O)O`, the Potency result in assay [1], in assay [2], in [3], in assay [4], in [5] and in assay [6] was “inactive” each time. The Potency result (in assay [7]; in assay [8]; with Aromatase (Homo sapiens)) was “inactive” in each case.

Take `OCC(CO)N[C@H]1C[C@](O)(CO)[C@@H](O)[C@H](O)[C@H]1O`: the Potency result in [1], in assay [2], in assay [3], in [4], in [5] and in assay [6] was “inactive” throughout. Moreover, the Potency result (in assay [7]; in assay [8]; with Aromatase (Homo sapiens)) was “inactive” each time.

For the molecule `CO[Si](OC)(OC)c1ccccc1`, the Potency result in [1], in assay [2], in [3], in assay [4], in assay [5] and in assay [6] was “inactive” throughout. Also, the Potency entry (in [7]; in [8]; with Aromatase (Homo sapiens)) was “inactive” throughout.

On to `Clc1ccc2c(c1)C(N1CCNCC1)=Nc1ccccc1O2`, for which the Potency in assay [1] is 30.6 µM (active); in assay [2], 29.8 µM (active) and 30.6 µM (active); in assay [7] it was 11.9 µM (active); in [8], “inactive and 54.5 µM (active)”; in the assay with Aromatase (Homo sapiens), “inactive and 17.2 µM (active)”. In addition, the Potency entry in assay [3], in [4], in assay [5] and in [6] was “inactive” throughout.

For `CCN1CCCC1CNC(=O)c1cc(S(=O)(=O)CC)c(N)cc1OC` (centres undefined), the Potency result in [1], in assay [2], in [3], in assay [9], in [5] and in assay [6] was “inactive” each time. Moreover, the Potency result (in assay [7]; in the assay with Aromatase (Homo sapiens)) was “inactive” throughout.

As for `CCn1cc(C(=O)O)c(=O)c2cc(F)c(N3CCNC(C)C3)c(F)c21` (centres undefined), the Potency result in [1], in assay [2], in assay [3], in assay [9], in [4] and in assay [5] was “inactive” in each case. Besides, the Potency entry (in assay [6]; in assay [7]; in assay [8]; with Aromatase (Homo sapiens)) was “inactive” throughout.

Take `NCCCCCC(=O)O`: the Potency entry in assay [1], in assay [2], in assay [3], in assay [9], in assay [4] and in assay [5] was “inactive” in each case. Further, the Potency entry (in assay [6]; in assay [7]; in [8]; with Aromatase (Homo sapiens)) was “inactive” each time.

Take `CCCNC(C)C(=O)Nc1ccccc1C` (centres undefined): the Potency result in assay [1], in [2], in assay [3], in assay [4], in assay [5] and in assay [6] was “inactive” in each case. The Potency entry (in assay [7]; in [8]; with Aromatase (Homo sapiens)) was “inactive” in each case.

On to `O=C(Nc1ccccc1SSc1ccccc1NC(=O)c1ccccc1)c1ccccc1`, for which the Potency in assay [1] is 68.6 µM (active); in [2] it was 21.8 µM (active) and 48.6 µM (active); in assay [6], 27.4 µM (active) and 54.5 µM (active); with Aromatase (Homo sapiens), 13.8 µM (active) and 27.3 µM (active). Further, the Potency result in assay [3], in assay [9] and in [8] was “inactive” throughout.

For `CCC(C)(Oc1ccc(C2(c3ccc(OC(C)(CC)C(=O)O)cc3)CCCCC2)cc1)C(=O)O` (centres undefined), the Potency entry in [1], in assay [2], in assay [3], in [4], in assay [5] and in assay [6] was “inactive” in each case. Besides, the Potency result (in assay [7]; in assay [8]; with Aromatase (Homo sapiens)) was “inactive” in each case.

`Nc1cc(Cl)c(-c2cc(Cl)c(N)cc2Cl)cc1Cl`: the Potency in assay [1] was 10.9 µM (active) and 8.63 µM (active); in assay [2], 1.53 µM (active) and 1.54 µM (active); in assay [9], 1.55 µM [inconclusive] (active) and 19.5 µM [inconclusive] (active); in [4], 48.9 µM (active) and 24.5 µM (active); in assay [7] it was 54.4 µM (active) and 54.5 µM (active); in the assay with Aromatase (Homo sapiens) it was 12.2 µM (active) and 15.4 µM (active). Also, the Potency entry in [3], in assay [5] and in assay [8] was “inactive” in each case.

`Cc1scc2c1N(C(=O)CN1CCN(C)CC1)c1ccccc1NC2=O`: the Potency result in [1], in assay [2], in assay [3], in assay [4], in assay [5] and in assay [6] was “inactive” throughout. Further, the Potency result (in [7]; in assay [8]; in the assay with Aromatase (Homo sapiens)) was “inactive” each time.

Regarding `O=C(O)CP(=O)(O)O`, the Potency result in assay [1], in [2], in assay [3], in assay [9], in assay [4] and in assay [5] was “inactive” in each case. The Potency result (in assay [6]; in assay [7]; in [8]; with Aromatase (Homo sapiens)) was “inactive” throughout.

Turning to `CCOc1ccccc1C(N)=O`, the Potency entry in assay [1], in [2], in [3], in [4], in [5] and in [6] was “inactive” each time. Besides, the Potency entry (in assay [7]; in assay [8]; with Aromatase (Homo sapiens)) was “inactive” in each case.

In the case of `Nc1nc2ccccc2[nH]1`, the Potency result in assay [1], in [2], in assay [3], in assay [9], in assay [4] and in [5] was “inactive” each time. The Potency entry (in assay [6]; in assay [7]; in assay [8]; in the assay with Aromatase (Homo sapiens)) was “inactive” each time.

For `c1ccc2cc3c(ccc4ccccc43)cc2c1`, the Potency result in [1], in assay [2], in assay [3], in assay [4], in assay [7] and in assay [8] was “inactive” in each case. For the same molecule, in the assay with Aromatase (Homo sapiens), the Potency result is “inactive”. Further, the Potency is 55.1 µM [activator] (active) and inactive in assay [5]; 54.6 µM (active) and 48.6 µM (active) in assay [6].

As for `COC(=O)c1cccc(C(=O)OC)c1`, the Potency entry in assay [1], in assay [2], in assay [3], in assay [4], in [5] and in [6] was “inactive” throughout. For the same molecule, the Potency result (in assay [7]; in assay [8]; in the assay with Aromatase (Homo sapiens)) was “inactive” in each case.

For the molecule `CC(=O)N[C@@H](CS)C(=O)O`, the Potency entry in [1], in assay [2], in [3], in [9], in [4] and in assay [5] was “inactive” each time. Further, the Potency entry (in assay [6]; in assay [7]; in assay [8]; with Aromatase (Homo sapiens)) was “inactive” throughout.
